The structures appear in SMILES notation. About 83,000 compounds went through this panel and 20% of them were active in at least one assay; those are over-represented in the sample as a whole.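 Negative percent growth values reflect cell death: -40 means 40% of the cells present at the start died, and -100 means all died.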 Values without a mark were called inactive. The source made the active and inactive calls. How the source made its calls: active means growth percent below 10; inactive means the rest.

Among the test systems are NCI-H23 lung; NCI-H226 lung; NCI-H322M lung; HOP-62 NSCLC; NCI-H460 lung; HOP-92 NSCLC; NCI-H522 lung; A549/ATCC NSCLC; 786-0 renal; COLO 205 colon; DU-145 prostate; K-562 leukemia; MALME-3M melanoma; MDA-MB-231 breast; RXF 393 renal; SF-268 CNS; SF-295 CNS; SF-539 CNS; UACC-257 melanoma; M14 melanoma.
Assay in all cases: NCI-60 one-dose screen, 48 h (100 = growth as untreated, 0 = no growth, -100 = all killed)
Common to all, as to settings: 10 µM unless noted

As for `COc1ccc(Nc2ncnc3sc4c(c23)CCN(Cc2ccccc2)C4)cc1`, the growth in the assay on NCI-H23 lung was 91.8%; in the assay with NCI-H226 lung it was 84.3%; in the assay on NCI-H322M lung it was 93.7%; with HOP-62 NSCLC it was 81.9%; with NCI-H460 lung it was 71%; in the assay on HOP-92 NSCLC it was 85.7%. Also, the growth is 63.2% in the assay on NCI-H522 lung; 77.3% in the assay with A549/ATCC NSCLC; 76.4% with 786-0 renal; 106% with COLO 205 colon; 94.3% with DU-145 prostate; 45.3% in the assay on K-562 leukemia. In addition, the growth was 107% in the assay with MALME-3M melanoma; 87.5% with MDA-MB-231 breast; 74.6% with RXF 393 renal; 66.1% with SF-268 CNS; 67.6% in the assay on SF-295 CNS; 91.3% in the assay on SF-539 CNS. The growth in the assay on UACC-257 melanoma was 94.6%; with M14 melanoma, 81.1%.

In the case of `O=C(c1ccc(O)cc1)C1[C@H](c2ccc(Cl)cc2)[C@@H](c2ccccc2)NC12C(=O)Nc1ccccc12` (stereo not given in full), the growth was -41.7% (active) in the assay on NCI-H23 lung; -13.8% (active) with NCI-H226 lung; 9.03% (active) in the assay with NCI-H322M lung; -20.1% (active) in the assay with HOP-62 NSCLC; -20.5% (active) with NCI-H460 lung; -27.8% (active) with HOP-92 NSCLC. Besides, the growth with NCI-H522 lung was -8.98% (active); with A549/ATCC NSCLC it was 14.4%; in the assay with 786-0 renal, -43.2% (active); in the assay on COLO 205 colon, -82.9% (active); in the assay on DU-145 prostate, 20.5%; in the assay on K-562 leukemia, -8.58% (active). For the same compound, the growth with MALME-3M melanoma was -40.2% (active); in the assay on MDA-MB-231 breast it was -80.2% (active); in the assay on RXF 393 renal, -74% (active); with SF-268 CNS it was 22.4%; in the assay on SF-295 CNS, -48.6% (active); with SF-539 CNS, -50.6% (active). Moreover, the growth was 77.7% in the assay on UACC-257 melanoma and -27% (active) in the assay with M14 melanoma.

Turning to `O=C(Cn1c(-c2ccccc2)nc2ccccc21)N=Nc1c(O)[nH]c2ccc(Br)cc12`, the growth in the assay on NCI-H23 lung is 3.3% (active); with NCI-H226 lung it was -59.9% (active); in the assay on NCI-H322M lung, -6.14% (active); in the assay on HOP-62 NSCLC, -68.1% (active); with NCI-H460 lung, -29.9% (active); with HOP-92 NSCLC it was -60.6% (active). Also, the growth was 29.5% in the assay with NCI-H522 lung; 8.52% (active) in the assay on A549/ATCC NSCLC; -56.2% (active) with 786-0 renal; -66.9% (active) in the assay with COLO 205 colon; 3.6% (active) with DU-145 prostate; 6% (active) with K-562 leukemia. In addition, the growth in the assay on MALME-3M melanoma was -20.5% (active); in the assay on MDA-MB-231 breast, -56.8% (active); in the assay on RXF 393 renal it was -80% (active); in the assay with SF-268 CNS it was -0.321% (active); with SF-295 CNS, -80.4% (active); with SF-539 CNS it was -80.9% (active). Further, the growth in the assay with UACC-257 melanoma was 9.11% (active); in the assay with M14 melanoma it was 5.92% (active).

Consider `OCCn1cc(-c2nc3ccc4[nH]ncc4c3c3c2CCCC3)cn1`, for which the growth in the assay on NCI-H23 lung is 43.1%; in the assay with NCI-H226 lung, 17.9%; in the assay with NCI-H322M lung, 68.5%; with HOP-62 NSCLC, 57.7%; in the assay with NCI-H460 lung, 20%; in the assay on HOP-92 NSCLC it was 51.8%. For the same compound, the growth was 38.9% with NCI-H522 lung; 26.6% in the assay with A549/ATCC NSCLC; 43.1% with 786-0 renal; 32.8% in the assay on COLO 205 colon; 36.2% in the assay with DU-145 prostate; 21.4% with K-562 leukemia. Moreover, the growth was 24.1% with MALME-3M melanoma; 54.9% with MDA-MB-231 breast; -12.6% (active) in the assay with RXF 393 renal; 64% in the assay on SF-268 CNS; 60.9% in the assay on SF-295 CNS; 36.2% in the assay on SF-539 CNS. The growth was 58% in the assay with UACC-257 melanoma and 22.6% in the assay on M14 melanoma.

Turning to `ClC(Cn1ncc2c(Nc3cccc(Br)c3)nc(SCCN3CCOCC3)nc21)c1ccc(Br)cc1` (stereo not given), the growth is -20.2% (active) with NCI-H23 lung; 32.2% in the assay with NCI-H226 lung; 47.5% in the assay on NCI-H322M lung; -12.9% (active) in the assay with HOP-62 NSCLC; 27.6% with NCI-H460 lung; -18.9% (active) in the assay with HOP-92 NSCLC. The growth in the assay on NCI-H522 lung is 13.9%; in the assay on A549/ATCC NSCLC, 15.7%; in the assay on 786-0 renal it was -66.5% (active); in the assay on COLO 205 colon, -79.2% (active); with DU-145 prostate it was 28.6%; in the assay on K-562 leukemia, -37.7% (active). Also, the growth in the assay on MALME-3M melanoma is -38% (active); with MDA-MB-231 breast, -51.8% (active); in the assay on RXF 393 renal it was -62.2% (active); in the assay on SF-268 CNS, 44.7%; in the assay on SF-295 CNS it was -71.3% (active); with SF-539 CNS it was -79.1% (active). The growth with UACC-257 melanoma was -42.8% (active); in the assay on M14 melanoma it was -19.5% (active).

As for `NNc1ncnc2sc3c(c12)CCN(Cc1ccccc1)C3`, the growth with NCI-H23 lung is 73.2%; in the assay with NCI-H226 lung it was 38.9%; with NCI-H322M lung, 40.9%; in the assay with HOP-62 NSCLC, 58%; with NCI-H460 lung it was 37.3%; in the assay with HOP-92 NSCLC it was 77.7%. Besides, the growth with NCI-H522 lung is 2.62% (active); with A549/ATCC NSCLC it was 75.1%; with 786-0 renal it was 59.1%; with COLO 205 colon, 16.6%; with DU-145 prostate, 61.7%; in the assay on K-562 leukemia it was 19%. Moreover, the growth in the assay with MALME-3M melanoma is 70.4%; with MDA-MB-231 breast, 40.8%; in the assay with RXF 393 renal, 69.3%; with SF-268 CNS, 43.8%; in the assay on SF-295 CNS, 45.2%; with SF-539 CNS, 52.8%. Also, the figures for the growth in the assay on UACC-257 melanoma and in the assay with M14 melanoma were 47% and 62.9%, respectively.

With `O=C(NN1C(=O)/C(=C/C=C/c2ccc([N+](=O)[O-])o2)SC1=S)c1ccc(O)cc1`, the growth is -85.7% (active) with NCI-H23 lung; -86.3% (active) with NCI-H226 lung; -78.5% (active) in the assay with NCI-H322M lung; -99.5% (active) in the assay with HOP-62 NSCLC; -54% (active) with NCI-H460 lung; -81% (active) in the assay on HOP-92 NSCLC. Also, the growth in the assay on NCI-H522 lung is -98.1% (active); with A549/ATCC NSCLC it was -81.5% (active); in the assay on 786-0 renal it was -90.4% (active); in the assay on COLO 205 colon, -94.8% (active); in the assay with DU-145 prostate, -100% (active); with K-562 leukemia, 0.602% (active). Also, the growth in the assay with MALME-3M melanoma was -97.9% (active); with MDA-MB-231 breast, -95.9% (active); with RXF 393 renal it was -86.2% (active); in the assay with SF-268 CNS it was -74.3% (active); with SF-295 CNS, -85.6% (active); in the assay on SF-539 CNS, -100% (active). For the same compound, the growth with UACC-257 melanoma is -90.4% (active); in the assay on M14 melanoma, -81.9% (active).

The values are drawn from PubChem BioAssay (NCI).
